# In the library only some 7.6% were active in any assay of this set; here they are far more common.
# p53 reactivation = qHTS assay for re-activators of p53 using a Luc reporter; H1299 p53-A138V BP100-luciferase reporter, luminescence, 24 h; Potency, µM (top dose mostly 92.2 µM), usual class: activators; hit rate 0.063% among 320,000; note: nearly all actives have a fitted effect of over 45% in size
#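 H1299 (p53-null), stable ts p53-A138V + BP100-Luc; 1000 cells/well, Opti-MEM/10% FBS; cpd 4 pt, 1:5; 24 h, 37 deg C, 5% CO2; detection reagent 10 min RT; luminescence.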
# Gal4-VP16 FLuc = VP16 counterscreen qHTS for inhibitors of ROR gamma transcriptional activity; Potency, µM (top dose mostly 53.6 µM), most hits filed as inhibitors; Drosophila S2 Gal4-VP16 UAS-luciferase, luminescence, 20 h; hit rate 3.5% among 310,000; AID 2546, 2010;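 note: Gal4-VP16 expression switched on by copper sulfate through the metallothionein promoter; nearly all actives have a fitted effect of over 50% in size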
# BRCA1 expr up = qHTS Assay to Identify Small Molecule Activators of BRCA1 Expression. MCF7-BRCA1-FFLuc reporter, luminescence, 48 h; response scale: scaled: vehicle 0%, 10 µM genistein 100%. Potency, µM (doses to about 46.1 µM), most hits filed as activators. hit rate 1.1% among 380,000; note: nearly all actives have a fitted effect of over 80% in size
#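 Quantitative HTS in MCF7 cells stably reporting BRCA1 expression via firefly luciferase. Compound treatment lasts 48 h at 37 °C in phenol-red free MEM. Activation is expressed relative to genistein at 10 microM and DMSO.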
# RORgamma inh = qHTS for inhibitors of ROR gamma transcriptional activity; Nuclear receptor ROR-gamma (Mus musculus), P51450; Drosophila S2 Gal4-RORgamma UAS-luciferase reporter, 20 h; Potency, µM (top dose mostly 53.6 µM), hits mostly inhibitors; hit rate 5.4% among 310,000; note: nearly all actives have a fitted effect of over 60% in size
# Target sequence (P51450 whole entry, looked up, the tested form may be a part): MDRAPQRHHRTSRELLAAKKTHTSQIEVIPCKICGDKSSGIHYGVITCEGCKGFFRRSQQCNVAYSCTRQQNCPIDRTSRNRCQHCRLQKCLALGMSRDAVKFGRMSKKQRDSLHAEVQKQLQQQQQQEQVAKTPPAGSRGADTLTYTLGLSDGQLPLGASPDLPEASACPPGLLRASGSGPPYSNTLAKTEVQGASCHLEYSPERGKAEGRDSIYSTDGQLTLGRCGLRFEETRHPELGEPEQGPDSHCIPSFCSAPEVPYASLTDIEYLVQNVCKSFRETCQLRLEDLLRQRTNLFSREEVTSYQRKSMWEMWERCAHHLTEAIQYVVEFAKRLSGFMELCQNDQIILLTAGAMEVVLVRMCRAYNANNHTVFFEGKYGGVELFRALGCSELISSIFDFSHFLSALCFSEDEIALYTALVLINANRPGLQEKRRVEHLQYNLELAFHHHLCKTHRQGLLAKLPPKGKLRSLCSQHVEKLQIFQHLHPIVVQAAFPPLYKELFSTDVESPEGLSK
#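 In this cell-based reporter format, copper sulfate (700 uM final) drives Gal4–ROR gamma fusion expression from a metallothionein promoter in Drosophila Schneider cells; compounds preincubated 1 hr, reporter read after 20 hr at ambient temperature.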
# Giardia kill = Small Molecules that selectively kill Giardia lamblia: qHTS | AID 540267, 2011 | hit rate 0.15% among 340,000 | activity change, % at 7.66 µM, hits read low | Giardia lamblia trophozoite viability; in the data active = activity change below about -80%; inconclusive = between about -30% and that limit;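 note: parasites exposed to compound for two days anaerobically before the ATP read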
#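 Media and compound were dispensed first, then trophozoites at 100 cells/well; plates sat 48 hrs at 37 deg C without oxygen before ATP luminescence reagent was added and read after 15-30 min at room temperature.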
# ELG1 DNA repair = qHTS screen for small molecules that inhibit ELG1-dependent DNA repair in human embryonic kidney (HEK293T) cells expressing luciferase-tagged ELG1; Potency, µM (top dose mostly 46.1 µM), actives largely listed as inhibitors; HEK293T ELG1-luciferase reporter, luminescence, 16 h; DNA damage induced by 5-fluorouridine; hit rate 2.3% among 330,000; note: nearly all actives have a fitted effect of over 55% in size
#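 Step one: seed 2,000 cells per well. Step two: pin-transfer compound or DMSO alongside 5-fluorouridine. Step three: incubate 16 hr, 37 °C, 5% CO2. Step four: add ONE-Glo, wait 30 min, read luminescence.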
# A number is an active result; n = inactive; u = inconclusive; x = no result given; [ ] = another dose, or the depositor's remark. Unless noted, calls come from the whole dose curve; as a rule, active = well fitted curve in the direction sought with a large enough effect; inconclusive = small, poorly fitted or top-dose-only effect, or another doubt; inactive = no such curve, though single readings can be large; an effect the other way counts as inactive or inconclusive.
SMILES,p53 reactivation,Gal4-VP16 FLuc,BRCA1 expr up,RORgamma inh,Giardia kill,ELG1 DNA repair
Cc1ccc(S(=O)(=O)NCCC(=O)OCC(=O)Nc2cccc(Cl)c2)cc1,n,x,n,x,n,u
COc1ccccc1C(=O)Nc1nc2ccccc2[nH]1,n,0.501µM,n,0.251µM,-84.1,u
COc1ccc(-c2nnc(NC(=O)c3ccc(S(=O)(=O)N(C)CC4CCCO4)cc3)o2)c(OC)c1 (configuration not stated),n,1µM,n,0.71µM,n,u
N/C(=N\OC(=O)c1ccc(Cl)cc1)c1nonc1N,n,n[0.365 µM],n,n,n,n
S=C(Nc1ccccc1Cl)NC1CCCCCC1,n,10µM,n,3.5µM,n,n
O=C(Nc1ccc2oc(=O)ccc2c1)c1cccnc1,n,u,n,u,n,u
CCOC(=O)C(CCCOc1ccc(C)cc1)C(=O)OCC,n,n,n,n,n,n
Cc1ccnc(NC(c2ccsc2)c2ccc3ccc(C)nc3c2O)c1 (configuration not stated),n,u,n,5µM,n,n
CCCN1CCC(=O)N(CCN=[N+]=[N-])CC1,n,n,n,n,n,n
CCN(CC)CC(=O)Nc1sc2c(c1C(=O)c1ccccc1OC)CCC2,n,10µM,n,3.98µM,n,n
O=c1c2ccccc2nc(COc2ccccc2)n1/N=C/c1cn[nH]c1-c1ccccc1,n,n,n,n,n,6.51µM
COc1ccc(C(=O)CC(=O)C(=O)Nc2ccccc2OC)cc1,n,4.5µM,n,5.6µM,n,u
COc1cccc(-c2ccc3ncnc(NCc4cccs4)c3c2)c1,n,n,n,n,n,15µM
CN(CC(=O)Nc1ccc2c(c1)OCCO2)S(=O)(=O)c1ccc(F)cc1,u,u,n,n,n,u
Cc1nn(-c2ccccc2)c(N2CCCC2)c1/C=N/NC(=O)c1ccccc1O,n,10µM,n,10µM,n,n
C/C(=N/NC(=O)c1ccc(Br)s1)c1ccncc1,n,n,n,n,n,u
S=C(Nc1ccccc1)N1CCN(C/C=C/c2ccccc2)CC1,n,u,n,11µM,n,u
COc1ccc2c(C)nc(Nc3nc(C)cc(C)n3)nc2c1,n,1.26µM,n,0.251µM,n,u
CCOC(=O)c1cc(C)[nH]c(=S)c1C#N,n,n,n,u,n,n
CCCn1c(N2CCN(Cc3ccc(Cl)cc3)CC2)nc2ccccc21,n,u,n,11µM,n,u
COc1ccc(-c2noc(CSc3ccccc3)n2)cc1OC,u,n,11µM,n,n,u
COc1ccc(C)cc1S(=O)(=O)N1CCCC(C(=O)NCC2CCCO2)C1 (configuration not stated),n,n,n,n,n,n
O=C(NCc1ccccc1C(F)(F)F)c1cccc2c1C(=O)c1ccc(N3CCOCC3)cc1S2(=O)=O,n,x,n,x,u,5.2µM
O=C1OC(c2cccs2)=N/C1=C\c1ccc(-c2cccc(Cl)c2)o1,n,n,n,u,n,n
O=C(Nc1ccc2c(c1)OCCO2)c1cccc(S(=O)(=O)N2CCOCC2)c1,n,n,10µM,u,n,u
C/C(=N\NC(=S)NC(C)C)c1ccc(Cl)c([N+](=O)[O-])c1,n,u,n,u,n,n
CCc1ccc(/C=N/NC(=O)c2ccccn2)cc1,n,u,n,10µM,n,u
COc1cc(SC)ccc1C(=O)NCCOc1ccc(F)cc1,u,n,10µM,u,n,u

# Screens: PubChem, National Center for Advancing Translational Sciences (NCATS)
